The source of these data is PubChem BioAssay AID686978 (National Center for Advancing Translational Sciences (NCATS), 2013).

In all, about 420,000 compounds went through this assay and about 64,000 (15%) were called active. Another 27% or so got no clear call; they are omitted. Calls come from the whole dose curve; as a rule, active = well fitted inhibition curve with a large enough effect; inconclusive = small, poorly fitted or top-dose-only effect; inactive = flat fitted curve, though single readings scatter. A selection follows. Entries that show only a call come without a potency.
Potency is the fitted concentration of half-maximal effect.

This assay in a line: qHTS for Inhibitors of human tyrosyl-DNA phosphodiesterase 1 (TDP1): qHTS in cells in absence of CPT. Note: nearly all actives have a fitted effect of over 55% in size. The following applies: DT40 Tdp1-/- hTDP1 cells, no CPT, ATP luminescence, 48 h; activity change, negative = growth inhibition: at 46.2 µM (top of the series). In a few lines: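 Compound effects on proliferation are scored in DT40 Tdp1-/-;hTDP1 cells in the absence of CPT. ATP levels (CellTiter-Glo luminescence) are recorded after a ≥48 hr, 37 °C incubation.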
Turning to `COCCN1C2=C(COC(C)(C)C2)C(=S)NC1c1ccccc1` (stereo not given), the Potency result is “inactive”.
For `Cc1ccc(NC(=O)Nc2cccc(C(F)(F)F)c2)nc1` the value was “inactive”; for `Cc1cc(C(=O)OCC(=O)c2c(N)n(C)c(=O)n(C)c2=O)c(C)o1`, “inactive”.
As to `COc1ccc(NC(=O)C(=O)NCc2ccco2)cc1`, the Potency entry is “inactive”.
As for `O=C(Nc1ccc2c(c1)OCCO2)C1CCCC1`, the Potency entry is “inactive”.
In the case of `CC1CCN(S(=O)(=O)c2ccc(S(=O)(=O)NCc3ccco3)cc2)CC1`, the Potency entry is “inactive”.
In the case of `COc1ccc(NC(=O)CSc2nnnn2-c2cccc(OC)c2)cc1`, the Potency entry was “inactive”.
For `CCOC1CS(=O)(=O)CC1OCC` (stereo not given), the Potency entry is “inactive”.
As to `CCOC(=O)CNC(=O)CSc1nnnn1-c1cc(C)ccc1C`, the Potency result was “inactive”.
As to `COCCN(C(=O)C(C)N1C(=O)c2ccccc2C1=O)c1c(N)n(CC(C)C)c(=O)[nH]c1=O` (stereo not given), the Potency result is “inactive”.
On to `O=C(NCCCN1CCOCC1)c1cn(-c2ccccc2)nc1-c1ccc(F)cc1`, for which the Potency entry was “inactive”.
Consider `CCOC(=O)N1CCN(C(=O)CN(c2ccc(C)c(C)c2)S(=O)(=O)c2ccccc2)CC1`, for which the Potency entry was “inactive”.
Consider `CC(C)(C)OC(=O)C[C@H]1C/C=C\C[C@@H](CC(=O)N[C@H](CO)Cc2ccccc2)C(=O)NC[C@@H](c2ccccc2)OC1=O`, for which the Potency was 18.4 µM (active).
For the molecule `N=c1oc2ccccc2cc1C(=O)N/N=C/c1ccccc1`, the Potency entry was “inactive”.
For `O=c1c2ccccc2nc2n1C(CSCc1cccc(C(F)(F)F)c1)CS2` (stereo not given) the value was 3.66 µM (active); for `CCCNC(=O)C1(C)CCN1C(=O)C1(c2ccccc2)CC1` (stereo not given), “inactive”; for `CC(=O)Oc1ccccc1C1=NN(C(C)=O)C(c2ccccc2)C1` (stereo not given), “inactive”.
For `NC(=O)CSc1nnc(NC(=O)c2ccc3ccccc3c2)s1`, the Potency entry was “inactive”.
In the case of `O=C(COC(=O)CSc1ccccc1)Nc1ccc(F)cc1F`, the Potency result was “inactive”.
Take `COc1cccc(NC(=O)N2CCN(C(=O)c3nsc4ccccc34)CC2)c1`: the Potency entry was “inactive”.
Consider `O=C(COc1ccc2ccc(=O)oc2c1)NCC(O)c1ccccc1` (stereo not given), for which the Potency entry is “inactive”.
For the molecule `CC(C)=CCCC1(C)C=Cc2c(ccc3c2[nH]c2cc(O)c(C)cc23)O1` (stereo not given), the Potency was 16.4 µM (active).
Consider `C=CCNC(=O)c1cc2nc(C3CC3)cc(C(F)F)n2n1`, for which the Potency entry is “inactive”.
With `Cc1c(C(=O)NCCCc2ccccc2)cccc1[N+](=O)[O-]`, the Potency entry is “inactive”.
For the molecule `CCCC(=O)Nc1ncnc2c1ncn2[C@@H]1O[C@@H]2OP(=O)(O)OC[C@H]2[C@H]1OC(=O)CCC`, the Potency result is “inactive”.
Take `N=C1C(c2nc3ccccc3s2)=C(O)CN1NC(=O)c1ccc([N+](=O)[O-])cc1`: the Potency was 23.1 µM (active).
Regarding `O=C(COC(=O)c1ccc(S(=O)(=O)N2CCc3ccccc3C2)cc1)NC(=O)NCc1ccco1`, the Potency entry was “inactive”.
As to `Cc1csc(=O)n1CCC(=O)OCC(=O)Nc1ccc(N2CCOCC2)cc1`, the Potency result is “inactive”.
The value for `O=C1c2cccc3cccc(c23)C(=O)N1CCCCCc1n[nH]c(=S)o1` was “inactive”; that for `COCCCn1c(SCc2cccc(OC)c2)nc2cc(OC)c(OC)cc2c1=N` was 16.4 µM (active).
In the case of `COc1ccc(-n2nc(C(=O)NCC(=O)N3CCC(C(N)=O)CC3)c3ccccc3c2=O)cc1OC`, the Potency result is “inactive”.
The value for `O=C(CCN1CCN(c2ccccc2)CC1)NNC(=S)Nc1ccccc1` was “inactive”; that for `CCN(c1ccccc1)S(=O)(=O)c1ccc(N)cc1` was “inactive”; that for `CC(C)C(=O)NC(=S)Nc1ccccc1F` was “inactive”.
For the molecule `NC(=O)C(=O)N/N=C/c1ccc([N+](=O)[O-])o1`, the Potency was 15 µM (active).
The value for `O=C(COC(=O)c1ncc(Cl)c(Cl)c1Cl)NCc1cccs1` was “inactive”; that for `COC(=O)c1ccccc1NC(=O)CN(Cc1ccc(Cl)cc1)S(C)(=O)=O` was “inactive”.
Consider `COc1ccc(NC(=O)C2C3CCC(O3)C2C(=O)O)cc1OC` (stereo not given), for which the Potency result was “inactive”.
For `O=C(CCN1C(=O)c2ccccc2C1=O)Nc1ccncc1` the value was “inactive”; for `Cc1cc(Br)cn2c(Cc3cccc(F)c3)c(-c3cccc(Br)c3)nc12`, 23.1 µM (active); for `COc1ccc(OC)c(NC(=O)CSc2nc(N)c(-c3ccccc3)c(=O)[nH]2)c1`, “inactive”.
For `COc1ccc(N2CCN(C3CC(=O)N(c4ccc5c(c4)OCCO5)C3=O)CC2)cc1` (stereo not given), the Potency entry was “inactive”.
For the molecule `CN(CCOc1ccc(CC2SC(=O)NC2=O)cc1)c1ccccn1` (stereo not given), the Potency result was “inactive”.
Turning to `COc1ccc(C(=O)CSc2nc(C)cc(C)n2)cc1[N+](=O)[O-]`, the Potency result was “inactive”.
As for `Cc1ccc(-c2noc(CSc3nnnn3-c3ccccc3)n2)cc1`, the Potency result was “inactive”.
Consider `O=C(OCc1ccc([N+](=O)[O-])cc1)c1ccccn1`, for which the Potency entry is “inactive”.
In the case of `CC(C(=O)O)N1C(=O)c2cccc3cccc1c23` (stereo not given), the Potency entry is “inactive”.
For `O=C(Nc1cccnc1)c1cc2cc(Br)ccc2oc1=O`, the Potency result is “inactive”.
Turning to `CCOC(=O)C1CCN(C(=O)CN2C(=O)NC(C)(c3ccc4cc(OC)ccc4c3)C2=O)CC1` (stereo not given), the Potency was 10.3 µM (active).
`CCCc1c(C)nc2c(Br)cccc2c1Cl`: the Potency entry is “inactive”.
On to `Cn1c(=O)n(CCc2ccccc2)c(=O)c2c1nc1n2CCCN1c1ccccc1`, for which the Potency result is “inactive”.
For `Cc1ccn2c(Nc3ccc4c(c3)OCCO4)c(-c3ccc(C)s3)nc2c1`, the Potency result is “inactive”.
Regarding `COc1cccc(C2/C(=C(/O)c3ccc(F)cc3)C(=O)C(=O)N2CCN(C)C)c1` (stereo not given), the Potency entry was “inactive”.
For `COc1ccc(C(=O)O)cc1S(=O)(=O)NCc1cccnc1` the value was “inactive”; for `CCN1CCN(C(=O)C2(NC(=O)Nc3cccc(F)c3)CCCCC2)CC1`, “inactive”; for `COc1ccccc1-c1ccc(C(=O)N(C)C(C)c2ccon2)c(N2CCN(c3ccccc3F)CC2)n1` (stereo not given), “inactive”.
Turning to `O=C1c2ccccc2C(=O)N1CCc1nn[nH]n1`, the Potency entry is “inactive”.
For `Cc1ccc(OCC(=O)N/N=C/c2ccncc2)cc1` the value was “inactive”; for `COc1ccc(/C=N/N(C)C2=NS(=O)(=O)c3ccccc32)cc1OC`, “inactive”.
Turning to `CCOc1cc(N2CCOCC2)c(OCC)cc1NC(=O)c1ccc(C)s1`, the Potency was 2.06 µM (active).
`C=CCNC(=S)N/N=C/c1ccc(OCc2ccccc2)cc1`: the Potency result was “inactive”.
As for `COC(=O)Cc1[nH]n(-c2nc3ccccc3s2)c(=O)c1C(C)=Nc1ccc(OC)cc1`, the Potency was 3.26 µM (active).
Regarding `COc1cccc(-c2cnc(OC(C)(C)C)nc2OC(C)(C)C)c1`, the Potency result was “inactive”.
Consider `CCOC(=O)/C(C#N)=C/c1ccc(OCC(=O)Nc2ccccc2)c(OC)c1`, for which the Potency entry is “inactive”.
In the case of `CCOC(=O)c1ccc(NC(=O)CNC(=O)c2ccco2)cc1`, the Potency entry was “inactive”.
`COc1cccc(Cn2c(SCc3ccc(C(=O)N4CCCCC4)cc3)nc3ccncc32)c1`: the Potency is 20.6 µM (active).
`N#CCCN1CCN(S(=O)(=O)c2ccc(S(=O)(=O)NC3CC3)cc2)CC1`: the Potency entry is “inactive”.
The value for `O=C(NCc1ccccc1)c1ccc(S(=O)(=O)Nc2cccc(C(F)(F)F)c2)cc1` was “inactive”; that for `CC(C)=NN1C(=O)c2ccccc2NC1(C)C` was “inactive”.
On to `O=C(Cc1c(O)c2ccccc2[nH]c1=O)NCc1ccccc1`, for which the Potency result was “inactive”.
With `CCOc1ccc(CN2CCN(Cc3ccc4cc(F)ccc4n3)CC2CCO)cc1` (stereo not given), the Potency was 25.9 µM (active).
For `C#CCN(C[C@@H]1[C@@H](OC(=O)NC2CC2)[C@@H](OC(=O)NC2CC2)Cn2c(=O)ccc(=O)n21)S(=O)(=O)c1ccc(C)cc1`, the Potency is 14.6 µM (active).
Take `O=C1NC2(CCCCC2)N=C1c1ccccc1`: the Potency result was “inactive”.
In the case of `O=C(NNC(=O)c1ccccc1O)c1ccccc1O`, the Potency was 2.91 µM (active).
With `Cc1ccc(S(=O)(=O)N2CCCC2C(=O)OCc2nc3sc(C)c(C)c3c(=O)[nH]2)cc1` (stereo not given), the Potency result is “inactive”.
Regarding `O=C(Nc1ccc(N2CCN(C(=O)c3cccs3)CC2)cc1)c1cccnc1Cl`, the Potency result was “inactive”.
In the case of `CCN1CCCC1CNC(=O)c1cc2cc(OC)c(OC)cc2[nH]1` (stereo not given), the Potency result is “inactive”.
Take `CCC(C)(C)c1ccc(OCC(=O)N(C)C)c(C(C)(C)CC)c1`: the Potency was 18.4 µM (active).
As for `O=C(NCC1CCCO1)c1cc2c(s1)CCCC2` (stereo not given), the Potency result is “inactive”.
For `CN(C)C(=O)Cn1c(=O)n(S(=O)(=O)c2ccccc2)c2ccccc21` the value was “inactive”; for `CCOC(=O)c1sc2nc(C)nc(Nc3ccc(OC)c(OC)c3)c2c1C`, “inactive”.
`COc1ccc(-c2csc3nc(-c4ccccc4F)oc(=O)c23)cc1OC`: the Potency is 16.4 µM (active).
For `Cc1ccc(OCC(=O)Oc2ccccc2[N+](=O)[O-])cc1`, the Potency entry was “inactive”.
With `COC(=O)c1c(C)[nH]c(C(=O)NCCc2ccc(S(N)(=O)=O)cc2)c1C`, the Potency result is “inactive”.
For `O=C(NCCc1ccccc1)C(=O)NCC(c1ccco1)S(=O)(=O)c1ccccc1` (stereo not given) the value was “inactive”; for `[2H]C(CCOS(N)(=O)=O)c1ccccc1` (stereo not given), “inactive”; for `Cn1nnnc1SCC(=O)Nc1sccc1C(N)=O`, “inactive”.
For the molecule `CSc1ncnc2c1ncn2CCCNCc1ccco1`, the Potency result is “inactive”.
`COC(=O)C(=Nc1ccccc1)/C(C(=O)C(=O)N(C)c1ccccc1)=C(\O)c1ccc(Cl)cc1`: the Potency entry is “inactive”.
Take `COCCn1c(CCC(=O)Nc2cc(C)ccc2C)nc2cccnc21`: the Potency result is “inactive”.
Consider `CCN(C(=O)CSc1cccc[n+]1[O-])c1ccccc1`, for which the Potency was 1.84 µM (active).
Consider `COc1ccc(C(CNC(=O)c2ccc(S(=O)(=O)Nc3ccccc3C)cc2)N2CCOCC2)cc1` (stereo not given), for which the Potency entry is “inactive”.
`COc1ccc(-n2c(C)nn(CC3CC3)c2=O)cc1`: the Potency entry was “inactive”.
Turning to `COc1cccc(CN(C)CC2CCCN(CCc3ccc(Cl)cc3)C2)c1OC` (stereo not given), the Potency is 20.6 µM (active).
Regarding `CSc1ccc(CCNC(=O)c2cnn(-c3ccccc3)c2-n2cccc2)cc1`, the Potency was 14.6 µM (active).
On to `O=S(=O)(c1ccc(-c2ccno2)s1)N1CCCCC1`, for which the Potency entry is “inactive”.
Regarding `COc1ccc([C@H]2CC(=O)C=C(c3ccc(CO)cc3)C2)cc1`, the Potency entry was “inactive”.
Consider `Cc1nn(C)cc1C(=O)NNC(=S)Nc1ccc(Cl)cc1`, for which the Potency result was “inactive”.
`FC(F)(F)c1ccc2nnc(-c3c(Cl)cccc3Cl)n2c1`: the Potency entry is “inactive”.
For `CC1(C)CC(CCC(=O)Nc2ccccc2Cl)C(=O)O1` (stereo not given) the value was “inactive”; for `COc1ccc(NC(=O)NNC(=O)COc2cc(C)c(Cl)c(C)c2)c(OC)c1`, “inactive”.
Consider `Nc1c(Cl)cc(-c2csc(N3CCCC3c3nc4cc(Cl)c(Cl)cc4n3CCOCCO)n2)cc1Cl` (stereo not given), for which the Potency entry was “inactive”.
Turning to `COc1ccc(S(=O)(=O)NCc2cccn2Cc2cccc(C)c2)cc1`, the Potency result is “inactive”.
With `CC1=C(C)CC(C(=O)NNC(=O)c2csc3c2CCC(C(C)(C)C)C3)C(C(=O)O)C1` (stereo not given), the Potency entry was “inactive”.
`Cc1ccc(NC(=O)N2CCC(O)(c3cccnc3)CC2)cc1`: the Potency result was “inactive”.
